Results from PubChem BioAssay AID2315 (National Center for Advancing Translational Sciences (NCATS), 2010).
Among all 290,000 compounds or so, about 27,000 (9.3%) were called active. This excerpt belongs to a sample that is enriched for actives. Unmarked numbers belong to inactive results. Cut-off read from the data, not from the text of the source: active = inhibition mostly above about 28% (no sharp cut-off); inactive = mostly below about 43%.

test: A qHTS for Small Molecule Inhibitors of Shiga Toxin; conditions: Vero cells, Shiga toxin protein synthesis inhibition reporter; at 38.7 µM, active compounds read high; note: 0% is about no effect

Row | Compound | inhibition
1 | CCOc1ccc(NC(=O)c2cccc3c2C(=O)N(CC2CCCO2)C3)cc1 (stereo unspecified) | 11.4%
2 | Cc1ccc2cc(/C=N/NC(=O)[C@@H]3CCCN3)c(Cl)nc2c1 | 54.3% (active)
3 | O=C(NCC1CCCO1)c1ccc2ccccc2n1 (stereo unspecified) | 69.8% (active)
4 | c1ccc(-c2cnc(CN3CCN(c4ccccc4)CC3)o2)cc1 | -3.91%
5 | CCOC(=O)N1CCN(S(=O)(=O)c2ccc(OC)cc2)CC1 | -26%
6 | Cc1cccc2sc(N(CCCN(C)C)C(=O)CCS(=O)(=O)c3ccccc3)nc12 | 6.64%
7 | O=C(CSc1ccsc1[N+](=O)[O-])N1CCCCC1 | 6.79%
8 | O=C(Nc1nnc(SCc2ccccc2)s1)c1ccco1 | 55.6%
9 | Cc1cc(C)cc(OCC(=O)Nc2cc(NC(=O)COc3cc(C)cc(C)c3)cc(C(=O)O)c2)c1 | -3.47%
10 | COC(=O)c1nc(NC(=O)c2ccc(C(C)(C)C)cc2)n[nH]1 | 10.9%
11 | COC(=O)C1=C(C)N(c2ccc(Br)cc2)C(=O)/C1=C\c1ccco1 | 14.6%
12 | Cn1c(=NC(=O)c2cnccn2)sc2ccccc21 | 48.7% (active)
13 | C=C1CCN(Cc2ccc(OC)cc2)S(=O)(=O)c2ccccc21 | -5.84%
14 | Cc1ccc(COc2ccc(C(=O)NN)cc2)cc1 | 30.5%
15 | Cc1ccc(-c2csc(N3CCN(c4cc5c(cc4Cl)nc(-c4ccncc4)n5CCOCCO)CC3)n2)cc1 | -3.86%
16 | Cc1csc(NC(=O)CSc2nc(=O)cc(N)n2-c2ccc(F)cc2)n1 | -2.89%
17 | Cc1ccc(C2CCN(C(=S)Nc3cccc(Cl)c3)C2)cc1 (stereo unspecified) | 47.7% (active)
18 | O=C(Nc1cccnc1)c1cc(Cl)ccc1Cl | -11.4%
19 | Cc1cc2nc(SCCN3CCOCC3)[nH]c2cc1C | 59.3% (active)
20 | O=C(Nc1ccccc1)c1ccc2nsnc2c1 | 64.7% (active)
21 | CCOc1ccc(N/C=C/C(=O)c2ccccc2)cc1 | 69.8% (active)

Row | Compound | inhibition
22 | Cc1nc(-c2ccc([N+](=O)[O-])cc2)c(-c2ccccc2)o1 | -2.19%
23 | CCOc1ccc(Nc2nc(Cl)nc(N3CCN(c4ccc(OC)cc4)CC3)n2)cc1 | -1.73%
24 | Cc1cc2nc(C)n(CCCNC(=O)Nc3ccccc3)c2cc1C | 9%
25 | CCCc1nc2ccccc2c(C(=O)OCC(=O)c2ccc3c(c2)NC(=O)CO3)c1CC | 7.85%
26 | COc1ccc(NC(=O)N2CCC(Cc3ccccc3)CC2)cc1 | 35.2%
27 | COc1ccc(NC(=O)CC2COc3ccccc3O2)c(OC)c1 (stereo unspecified) | 25%
28 | CN(Cc1ccccc1)c1nc2c(c(=O)[nH]c(=O)n2C)n1CCSc1nc2ccccc2[nH]1 | -8.47%
29 | CN(C)C(=S)Nc1ccc(Br)cc1Cl | 23.8%
30 | COc1cc2ccccc2cc1C(=O)Nc1nc(C)c(C(C)=O)s1 | 69.5% (active)
31 | COC(=O)c1sc(N2CCN(Cc3ccccc3)CC2)nc1N | -8.35%
32 | Cc1ccc(-n2c(Cc3cccs3)nnc2SCC(=O)OC(C)C)cc1 | 8.05%
33 | COc1cccc(N(C(=O)CNC(=O)c2ccco2)C(C(=O)NC2CCCCC2)c2cccnc2)c1 (stereo unspecified) | -9.43%
34 | CN(C)CCN(C(=O)C1CCCCC1)c1nc2cc3c(cc2s1)OCO3 | -7.68%
35 | CC(C)n1c(O)c(N=Nc2ccccn2)c2ccccc21 | 11.1%
36 | O=C(c1cccc(-n2cccc2)c1)N1CCN(S(=O)(=O)c2ccc(F)cc2)CC1 | -1.04%
37 | CC(C)CNC(=O)CC(NCC(C)C)C(=O)O (stereo unspecified) | -15%
38 | Cc1noc(C)c1COc1ccc2ccc(=O)oc2c1 | -4.36%
39 | CCCCOC(=O)Nc1nnc(CC(=O)NCc2ccccc2)s1 | -13.9%
40 | COc1ccc(N2CCN(C(=O)CSc3ncnc4c3cnn4-c3ccc(OC)cc3)CC2)cc1 | -9.91%
41 | CCC(=O)c1cc2c(cc1NC(=O)c1cccs1)OCCO2 | -21.9%
42 | Cc1ccc(NC(=O)CC(=O)Nc2ccc(C)cc2)cc1 | -2.71%

Row | Compound | inhibition
43 | N#C/C(=C1\CCCN1)c1nc(-c2ccccc2)cs1 | 76.5% (active)
44 | Cc1ccc(NC(=O)c2c(NC(=O)CCC(=O)O)sc3c2CCCCC3)cc1 | 42.9% (active)
45 | COc1ccc(/C=N/OCC(=O)N(Cc2ccccc2)c2ccccc2C(=O)O)cc1 | -13.4%
46 | Cc1ccc(S(=O)(=O)NCC(=O)N2CCN(c3ccccn3)CC2)cc1 | -5.02%
47 | CN(C(=O)C1CCOC1)c1nnc(-c2cccnc2)s1 (stereo unspecified) | 22% (active)
48 | O=C(c1c(F)cccc1Cl)N1CCN(S(=O)(=O)c2ccc3c(c2)OCCCO3)CC1 | -6.3%
49 | Cc1cccc(NC(=O)c2ccccc2NC(=O)C(C)(C)C)n1 | -16.5%
50 | Cc1ccc(S(=O)(=O)N(CC(=O)Nc2cccnc2)c2ccc(Br)cc2)cc1 | -36.9%
51 | COc1ccc(S(=O)(=O)N2CCOCC2)cc1C(=O)NC1CCCCC1 | -17%
52 | CCCOC(=O)c1cc2ccccc2oc1=O | 18.4%
53 | Cc1cc(/C=C2/SC(=O)N(CC(=O)N3CCCC3)C2=O)c(C)n1C | -6.33%
54 | COc1ccc([N+](=O)[O-])cc1N(CC(=O)Nc1ccccc1C(=O)N1CCOCC1)S(C)(=O)=O | -1.77%
55 | O=C(c1cccc(Br)c1)N1CCN(C2=NS(=O)(=O)c3ccccc32)CC1 | -5.51%
56 | COc1cccc(C(=O)NNC(=O)/C=C/c2ccccc2)c1 | -15.7%
57 | COc1ccc2c(c1)cc1n2CCN=C1NN | 170% (active)
58 | CC(C)[C@H](NC(=O)N1CCn2c1nc1ccccc12)C(=O)NC1CC1 | 25.9%
59 | Cc1[nH]n(-c2ccc([N+](=O)[O-])cc2)c(=O)c1C=NCCN1CCN(C(=O)c2ccccc2F)CC1 | -12.7%
60 | COCCCNC(=O)CNC(=O)c1nn(-c2ccc(OC)cc2)c(=O)c2ccccc12 | -3.74%
61 | COc1ccc2c(CC(=O)N3CCc4cc(OC)c(OC)cc4C3)coc2c1 | -3.55%
